# About 83,000 compounds went through this panel and 20% of them were active in at least one assay; those are over-represented in the sample as a whole.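 Interpretation: 100, growth as untreated; towards 0, rising growth inhibition; 0, no net growth; 0 to -100, cell death. Compounds scoring below 10 were considered active.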 A number with no mark means an inactive call. Activity calls are given as the source filed them.
# Experiments:
# Test in all cases: NCI-60 one-dose screen, 48 h (100 = growth as untreated, 0 = no growth, -100 = all killed)
# Conditions in all cases: 10 µM unless noted
# [1] = tested on: SK-MEL-2 melanoma
# [2] = tested on: EKVX NSCLC
# [3] = tested on: SN12C renal
# [4] = tested on: UO-31 renal
# [5] = tested on: TK-10 renal
# [6] = tested on: ACHN renal
# [7] = tested on: CAKI-1 renal
# [8] = tested on: A498 renal
# [9] = tested on: CCRF-CEM leukemia
# [10] = tested on: MOLT-4 leukemia
# [11] = tested on: SR leukemia
# [12] = tested on: RPMI-8226 leukemia
# [13] = tested on: OVCAR-8 ovarian
# [14] = tested on: OVCAR-5 ovarian
# [15] = tested on: OVCAR-4 ovarian
# [16] = tested on: SK-OV-3 ovarian
# [17] = tested on: IGROV1 ovarian
# [18] = tested on: OVCAR-3 ovarian
# [19] = tested on: HS 578T breast
# [20] = tested on: NCI/ADR-RES ovarian
SMILES,growth [1],growth [2],growth [3],growth [4],growth [5],growth [6],growth [7],growth [8],growth [9],growth [10],growth [11],growth [12],growth [13],growth [14],growth [15],growth [16],growth [17],growth [18],growth [19],growth [20]
N#CSc1c[nH]c2cccc(/C=C/C(=O)/C=C(O)/C=C/c3cccc4[nH]cc(SC#N)c34)c12,-58.8% (active),-23.9% (active),-71.2% (active),-87.3% (active),-44.8% (active),-85.6% (active),-70% (active),-12.7% (active),-22.1% (active),-39% (active),0.385% (active),-28.9% (active),-34.2% (active),-69.6% (active),-20.1% (active),-24% (active),-37.4% (active),-17.6% (active),22.8%,39.9%
NC(=O)c1c(NC(=O)c2cccs2)sc2c1CCC(=O)C2,81.6%,69.6%,44.9%,28.8%,59.8%,22%,-1.29% (active),95%,8.75% (active),13.6%,5.54% (active),-13.6% (active),21.2%,22.2%,-6.38% (active),87.1%,29.7%,13%,35.1%,59.4%
O=C(C1CCCCC1)[C@@H]1[C@]2(C(=O)NC3CCCCC32)[C@@H]2CCCN2[C@@]12C(=O)NC1CCC(Cl)CC12 (stereo not given in full),-79.2% [100 µM] (active),-89.5% [100 µM] (active),-80% [100 µM] (active),-73% [100 µM] (active),-81.1% [100 µM] (active),-97.8% [100 µM] (active),-82.7% [100 µM] (active),-94.8% [100 µM] (active),-49% [100 µM] (active),-57.3% [100 µM] (active),-68.6% [100 µM] (active),-33.6% [100 µM] (active),-64.3% [100 µM] (active),-89.5% [100 µM] (active),-79.6% [100 µM] (active),-94.1% [100 µM] (active),-70.3% [100 µM] (active),-91.9% [100 µM] (active),-43.6% [100 µM] (active),-68.2% [100 µM] (active)
CCCn1cnc2c(c1=N)C(c1ccc(F)cc1)c1sc3c(F)cccc3c1O2 (stereo not given),45.8%,76.5%,58.6%,53.9%,80.3%,56.8%,30.6%,51.1%,20.4%,43.8%,28.8%,39.7%,59.1%,81.4%,76.7%,71%,46.2%,10.5%,28.7%,31.1%
CCN1CCN(CC(=O)Nc2nc3ccc(NCc4ccc(F)cc4)cc3s2)CC1,106%,86.6%,88.5%,75.6%,105%,94.7%,89.9%,95.2%,87%,84.8%,80.2%,77.3%,95.6%,94.8%,84%,105%,103%,99.4%,92.9%,92.2%
Cc1ccc(N2C(=O)CCC2=O)cc1,84.8%,95.1%,95.3%,97.9%,89.9%,103%,96.9%,82.3%,108%,101%,104%,103%,108%,96.3%,103%,99.7%,113%,102%,99.4%,98.5%
C[C@H](C(=O)N(CCc1ccc(Cl)c(Cl)c1)Cc1cncs1)[C@@H]1CC[C@H](C[C@H](C)n2cc(CN3CCC(c4ccc(Cl)cc4)CC3)nn2)O1,106%,95.4%,97.5%,82.2%,104%,102%,87.9%,108%,94.3%,-70% (active),-44.7% (active),91.7%,91%,97%,92.6%,103%,101%,105%,98.7%,105%
COc1cc(Cl)c(C)cc1NC(=O)c1cc2ccccc2cc1O,-33.1% (active),0.938% (active),8.39% (active),0.513% (active),6.75% (active),4.34% (active),-12.7% (active),-9.59% (active),7.39% (active),17.5%,8.6% (active),7.23% (active),11.9%,20%,20.7%,14.8%,11.9%,6.37% (active),23.8%,0.336% (active)
CC1(C)OB(O)c2cc(-c3nc4ccc5[nH]ncc5c4c4c3CCCC4)ccc21,59.3%,71.8%,51.2%,34.4%,73.4%,21.1%,20.8%,21.9%,50.2%,30.7%,24.5%,28.1%,46.3%,105%,67.1%,33.1%,38.7%,94.6%,68.7%,61.8%
Fc1ccc2[nH]cc(-c3nc(-c4c[nH]c5ccncc45)cs3)c2c1,-49.9% (active),-45.7% (active),-49.8% (active),-69.9% (active),-37.4% (active),-78.2% (active),-17.4% (active),62.1%,-19.2% (active),-32.6% (active),-6.91% (active),-24.2% (active),-41.5% (active),24.3%,-0.149% (active),63.1%,-43.2% (active),-74.3% (active),-38.3% (active),16.9%
CO[C@H](C(=O)[C@@H](O)[C@@H](C)O)[C@@H]1Cc2cc3cc(O[C@H]4C[C@@H](O[C@H]5C[C@@H](O)[C@H](O)C(C)O5)[C@H](O)C(C)(O)O4)cc(O)c3c(O)c2C(=O)[C@H]1O[C@H]1C[C@@H](O[C@H]2C[C@@H](O[C@H]3C[C@@H](OC)[C@H](O)C(C)O3)[C@@H](O)C(C)O2)[C@H](O)C(C)O1 (stereo not given in full),-54.9% (active),34.7%,20.5%,41.7%,37%,25.9%,68.9%,-30.9% (active),54.5%,37.9%,24%,26.7%,24.3%,21%,42.2%,17.3%,32.6%,21.7%,26.4%,102%
CC(C)(C)n1cc(-c2ccnc(NCCCNS(=O)(=O)c3ccc(C(F)(F)F)cc3)c2)c(-c2cccc(F)c2)n1,93.6%,78.7%,82.8%,78%,108%,85.7%,90.3%,92.5%,73.8%,65.3%,25.2%,55.9%,83.1%,85.4%,99.7%,94.2%,84.1%,95%,95%,76.5%
CCOC(=O)c1[nH]c2c(c1C)-c1[nH]c(=O)c(S(=O)(=O)c3ccccc3)cc1SC2,56.4% [100 µM],8.42% [100 µM] (active),59.5% [100 µM],54.2% [100 µM],13.1% [100 µM],20.9% [100 µM],16.2% [100 µM],21.4% [100 µM],52.1% [100 µM],57.3% [100 µM],39.4% [100 µM],33.3% [100 µM],25.3% [100 µM],89.6% [100 µM],5.79% [100 µM] (active),59.8% [100 µM],48.7% [100 µM],-15.1% [100 µM] (active),28.1% [100 µM],59.7% [100 µM]
CC1(C)CC2=C3C=C[C@@H]4[C@@]5(C)CCC(=O)C(C)(C)[C@@H]5CC[C@@]4(C)[C@]3(C)CC[C@@]2(C(=O)O)C[C@H]1O,9.89% (active),34.9%,21.8%,17.1%,16.9%,8.49% (active),22.9%,34.9%,13.3%,19.5%,24.4%,-7.05% (active),32.6%,74.4%,24.4%,1% (active),16.5%,11.6%,58.1%,33.3%
COCCn1cc(-c2csc(-c3c[nH]c4ccc(Br)cc34)n2)c2cccnc21,35.9%,36.9%,51.2%,27.8%,36.6%,27.2%,49.4%,26.7%,14%,8.87% (active),17%,22.2%,21.8%,55.5%,31.2%,47.1%,42.3%,39%,44.5%,10.8%
